# RGS4-Gao reg = modulators of RGS4 binding to Galphao, primary screen, biochemical, multiplexed bead flow cytometry | binding response (% of control), % at 10 µM | actives lie on both sides | 220,000 compounds, 0.33% hits | AID 1415, 2008; in the data active = binding response below about 49% or above about 150%; inactive = in between;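 also: fluorescent Galphao activated with aluminum fluoride binding bead-coupled RGS4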
# Avidin fluor = green autofluorescence of compounds with avidin beads – biophysical, 488/530 nm, flow cytometry, artefact control, profiling panel; fluorescence (KMESF) at 10 µM; compound fluorescence 488/530 nm; hits give high values; 220,000 compounds, 0.38% hits; in the data active = fluorescence above about 47
# RGS16-Gao HTS = modulators of RGS16 binding to Galphao, primary screen, biochemical, human proteins, multiplexed bead flow cytometry | Regulator of G-protein signaling 16 (Homo sapiens) + Guanine nucleotide-binding protein … | bead-based flow cytometry RGS16-Galphao binding, fluorescence; actives lie on both sides | binding response (% of control), % at 10 µM | 220,000 compounds, 0.38% hits; call rule not given here;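 also: Galphao activated by GDP with aluminum fluoride before binding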
# GSH fluor = compound fluorescence on glutathione beads, profiling panel, artefact control, biophysical, 488/530 nm, flow cytometry; AID 1776, 2009; 190,000 compounds, 0.25% hits; GSH beads flow cytometry, compound fluorescence 488/530 nm; hits give high values; fluorescence (KMESF) at 10 µM; in the data active = fluorescence above about 89;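 also: glutathione beads carrying GST-tagged Bcl family fusion proteins plus one bare bead set; values are compound well signal with DMSO vehicle wells as background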
# RGS8-Gao reg = RGS8-Galphao binding modulators, primary screen, biochemical, multiplexed bead flow cytometry; response (percent of control binding), % at 10 µM; 220,000 compounds, 0.34% hits; AID 1423, 2008; Guanine nucleotide-binding protein G(o) subunit alpha (Homo sapiens), P09471; actives lie on both sides; in the data active = response below about 60% or above about 140%; inactive = in between;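 also: Galphao activated as the GDP aluminium fluoride complex binding bead-coupled RGS8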
# RGS7-Gao reg = RGS7-Galphao binding modulators, primary screen, biochemical, multiplexed bead flow cytometry; Guanine nucleotide-binding protein G(o) subunit alpha (Homo sapiens), P09471; actives lie on both sides; binding response (% of control), % at 10 µM; 220,000 compounds, 0.35% hits; AID 1439, 2008; in the data active = binding response below about 49% or above about 150%; inconclusive = no clear call, values can overlap the other calls; inactive = in between;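 also: fluorescent Galphao held in activated GDP-AlF4 state binding bead-coupled RGS7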
# Starred values were filed as active, the others as inactive; ? = inconclusive; . = not tested or not shown. This is a sample that favours compounds with a hit; in the whole collection about 1.2% have one here.
SMILES,RGS4-Gao reg,Avidin fluor,RGS16-Gao HTS,GSH fluor,RGS8-Gao reg,RGS7-Gao reg
CCN(CC)c1ccc(/C=C2\C(=O)c3ccc(C(=O)O)cc3C2=O)cc1,97,13,98,306*,98,95
CCOC(=O)/C(C#N)=N/Nc1ccccc1C#N,114,47*,105,.,98,?
COc1ccc(N2C(=O)CSC23C(=O)Nc2ccccc23)cc1 (centres undefined),99,7,102,100*,101,101
COc1ccc(-c2nnn(Cc3nn[nH]n3)n2)cc1OC,96,8,97,280*,97,97
CC1CCc2c(sc(NC(=O)c3ccccc3C(=O)O)c2C#N)C1 (centres undefined),88,64*,96,41,100,128
CC(=O)Cc1nsc(NC(=O)c2ccc(-c3cccc(C(F)(F)F)c3)o2)n1,110,53*,130,38,108,115
Cc1nnc(SCc2nnc(-c3ccccc3)o2)n(N)c1=O,105,8,104,264*,101,103
CCOC(=O)CNC(=O)N1CCCC(CCC(=O)NCc2ccc(F)c(F)c2)C1 (centres undefined),107,2,103,10,102,103
Cc1ccc(C2=N/C(=C/N3CCOCC3)C(=O)O2)cc1,92,9,53,30,86,93
Cc1ccc(C(C(=O)NC2CCCCC2)N(CC2CCCO2)C(=O)CNC(=O)c2ccco2)cc1 (centres undefined),84,10,116,13,100,94
COc1cc(NC(=S)NC(=O)c2ccc(C(C)(C)C)cc2)ccc1NC(=O)c1cccs1,92,7,86,20,96,89
O=C(O)/C=C/C(=O)N1CCN(S(=O)(=O)c2cccc(C(F)(F)F)c2)CC1,100,10,105,23,101,98
N#Cc1ccc(COC(=O)C2CCC(=O)N2)cc1 (centres undefined),105,7,107,258*,103,105
CCOc1ccc2nc3c(cc2c1)CN(CCOC)C(=NC)S3,99,5,108,114*,100,105
CCc1cc2c(SCC(=O)Nc3cc(C)on3)ncnc2s1,101,9,100,64,101,106
Cc1cc(Oc2ccc([N+](=O)[O-])cc2)nc(N2CCOCC2)n1,96,6,98,.,99,?
C=CCn1c(SCC(=O)Nc2cccc3ccccc23)nnc1-c1cnccn1,99,51*,98,14,101,107
O=C(Nc1ccccc1NC(=O)c1ccco1)c1ccco1,-45*,-4,-27*,11,6.2*,-19*
CC1CC2=C(C(=O)O1)C(c1ccc(Cl)cc1)Nc1ccccc1N2 (centres undefined),98,19,89,16,96,103
CCn1c(CC(=O)Nc2ccc(C)cc2)nnc1SCC(=O)NCCc1ccccc1,104,49*,106,15,101,111
O=C(COC(=O)C1(c2ccc(F)cc2)CCCC1)NCc1ccco1,97,10,98,14,97,?
COc1ccc(C2Nc3ccccc3C(=O)N2NS(=O)(=O)c2ccccc2)cc1OC (centres undefined),96,11,100,72,99,96
CCCCN1CC(O)=C(c2nc3ccccc3s2)C1=N,105,110*,113,25,103,133
COc1ccccc1-c1cc(C(F)(F)F)nc(S(C)(=O)=O)n1,102,10,106,483*,104,101
CSCC[C@H](NC(=O)OC(C)(C)C)c1nnc(SCC=C(C)C)o1,100,8,101,267*,100,101
COc1ccc(-c2nnc(N(C)C(=O)C3CCCO3)s2)cc1 (centres undefined),104,20,111,22,104,104

# Assay outcomes: PubChem, NMMLSC
